{"source": "ChEMBL document CHEMBL4513216", "about": "“Probing the Open Global Health Chemical Diversity Library for Multistage-Active Starting Points for Next-Generation Antimalarials” (ACS Infect Dis, 2020)", "note": "In all, about 69,000 compounds went through this assay and about 8,600 (12%) showed an effect of 50% or more. The sample as a whole holds a higher share of strong results than the screen did."}
{"system": "Plasmodium berghei", "assay": "Screen against P. berghei liver stage (PbLuc), transformed with Luciferase, at 10uM", "assay_type": "functional, HepG2", "conditions": "tested at 10 uM", "units": {"INHIBITION": "%"}}
{"molecule": "O=C(CN1CC(c2nc(-c3ccco3)no2)C1)NCCc1ccccc1", "INHIBITION": -63.6}
{"molecule": "O=C(Cc1ccccc1)N1CCCC2(COCCN(CC3CC3)C2)C1", "note": "(stereo not given)", "INHIBITION": 19.5}
{"molecule": "Cc1cc(C(=O)Nc2ccc3c(c2)N(C)CCN(C)C3)on1", "INHIBITION": 44.2}
{"molecule": "CC1CN(C)CCN1C(=O)c1cnc2onc(CC(C)(C)C)c2c1", "note": "(stereo not given)", "INHIBITION": 53.9}
{"molecule": "CCOCC1CN(Cc2csc(C)n2)Cc2nccn2C1", "note": "(stereo not given)", "INHIBITION": 1.9}
{"molecule": "CN(CCOc1cccc(CNS(C)(=O)=O)c1)C1CCOCC1", "INHIBITION": 39.5}
{"molecule": "O=C(NCc1nnc2n1CCC2)c1cn(-c2ccccc2Br)nn1", "INHIBITION": 50.4}
{"molecule": "COc1ccc(N2CCN(C(=O)C3[C@H]4CNC[C@@H]34)CC2(C)C)cc1", "note": "(stereo not given in full)", "INHIBITION": 35.3}
{"molecule": "O=C(NC1CC1)[C@H]1CN(Cc2ccc3c(c2)OCO3)C[C@H]2OCC[C@@H]12", "INHIBITION": -23.3}
{"molecule": "Oc1nc(N2CCOCC2)nc2c1CCN(Cc1ccc(F)cc1)CC2", "INHIBITION": 38.2}
{"molecule": "CN(CC(=O)N1CCCCC1c1nccs1)C1CC1", "note": "(stereo not given)", "INHIBITION": 13.6}
{"molecule": "COCC1CN(C(=O)COc2ccccc2)Cc2ncn(C)c21", "note": "(stereo not given)", "INHIBITION": 51.2}
{"molecule": "CC(NC(=O)CN1C=Nc2ccccc2S1(=O)=O)c1ccccc1", "note": "(stereo not given)", "INHIBITION": -18.5}
{"molecule": "Cc1cccn2c(=O)cc(CSCC(=O)Nc3nnc(C(C)C)s3)nc12", "INHIBITION": 14.7}
{"molecule": "CCOC(=O)CCn1cnc2onc(-c3cc(OC)ccc3Cl)c2c1=O", "INHIBITION": -8.07}
{"molecule": "O=C(c1ccco1)N1CCO[C@@H]2CN(Cc3nccs3)CC[C@@H]2C1", "INHIBITION": -5.89}
{"molecule": "CC(CN1CCCCCC1)NCc1nncn1C1CCCCC1", "note": "(stereo not given)", "INHIBITION": 75.4}
{"molecule": "Cc1cc(C(F)(F)F)nc(C2(C)CCCN2CC(N)=O)n1", "note": "(stereo not given)", "INHIBITION": 14.385}
{"molecule": "CC(C)OCCN(C)C(C)c1cccc(S(N)(=O)=O)c1", "note": "(stereo not given)", "INHIBITION": 26.3}
{"molecule": "Cn1cc(N2CC3(COCCN(Cc4ccccn4)C3)OCC2=O)cn1", "note": "(stereo not given)", "INHIBITION": -8.54}
{"molecule": "Cc1cnn(CCNCC(=O)NCCOc2ccccc2)c1", "INHIBITION": 57.2}
{"molecule": "CC(C)OC(=O)[C@@H]1CCN(C(=O)c2ccccn2)[C@@H]1c1ccc(F)cc1", "INHIBITION": -18.8}
{"molecule": "O=C1N(Cc2ccc(F)c(F)c2)CCCC12CCN(C1CCCC1)C2", "note": "(stereo not given)", "INHIBITION": 37.4}
{"molecule": "CC(C)CN1CCS(=O)(=O)[C@@H]2CCN(S(=O)(=O)c3ccccc3)CC[C@@H]21", "INHIBITION": 8.85}
{"molecule": "CNC(=O)[C@@H]1[C@@H](OC(=O)Nc2ccccc2)C(=O)N(C)C12CCNCC2", "INHIBITION": 35.8}
{"molecule": "O=S(=O)(c1cccs1)N1Cc2nc(CN3CCCC3)oc2C1", "INHIBITION": 67.5}
{"molecule": "O=C(CC1CCCC1)N1C[C@H](OCc2ccncc2)[C@H]2OCCC[C@H]21", "INHIBITION": -32}
{"molecule": "CCc1cnc2c(c1Nc1ccc(C)c(F)c1)c(=O)n(C)c(=O)n2C", "INHIBITION": 53.1}
{"molecule": "CN1C(=O)C2(CCN(CC3CC3)CC2)c2ccccc21", "INHIBITION": 30.7}
{"molecule": "CCOCC1CN(S(=O)(=O)C2CC2)Cc2ncn(CC3CC3)c21", "note": "(stereo not given)", "INHIBITION": 7.53}
{"molecule": "NC(=O)CSCC(=O)NC1(c2cccc(Br)c2)CC1", "INHIBITION": 8.99}
{"molecule": "Fc1cnc(N2CCO[C@H]3CN(CC4CCCCC4)C[C@H]32)nc1", "INHIBITION": 30.3}
{"molecule": "CN(CC(=O)NC(N)=O)CC1(c2ccc(Br)cc2)CC1", "INHIBITION": -17.3}
{"molecule": "CN(Cc1cnn(C)c1)C(=O)NCc1ccc2c(c1)OCCO2", "INHIBITION": -26.85}
{"molecule": "O=C(c1cnoc1)N1CCC[C@]2(C[C@@H](OCc3ccccn3)CO2)C1", "INHIBITION": 8.47}
{"molecule": "Cc1cc(C)nc(CN(C)C(=O)c2ccccc2C2CCNC2)c1", "note": "(stereo not given)", "INHIBITION": 47.2}
{"molecule": "CC(C)NC(=O)[C@@H]1CCO[C@@H]2CCN(c3ncccn3)C[C@@H]21", "INHIBITION": 2.41}
{"molecule": "CCCN(Cc1cnn(C)c1)S(=O)(=O)c1cc(C)cc(F)c1", "INHIBITION": -6.11}
{"molecule": "Cc1ccc(N2CC3(COCCN(Cc4ccccn4)C3)OCC2=O)s1", "note": "(stereo not given)", "INHIBITION": 60.1}
{"molecule": "O=C(c1ccco1)N1CCC2(CCC(=O)N2Cc2cccc(F)c2)CC1", "INHIBITION": -4.27}
{"molecule": "CC(=O)N(C)c1nc(Cn2nnnc2C(C)(C)C)cs1", "INHIBITION": 24.2}
{"molecule": "O=C(NCCC1=CCCCC1)c1cc(-c2ccc(O)cc2)n[nH]1", "INHIBITION": 52.6}
{"molecule": "C[C@@H]1CN(C2CCN(c3ccccc3F)CC2)C[C@]1(C)O", "INHIBITION": 47.9}
{"molecule": "Cn1cc(C(=O)CC2CCCN2C(=O)c2coc3ccccc23)cn1", "note": "(stereo not given)", "INHIBITION": 3.15}
{"molecule": "CO[C@@H]1CCC[C@@H](NC(=O)C(C)(C)c2cccc(F)c2)[C@H]1O", "INHIBITION": 10.855}
{"molecule": "Cc1noc([C@]23COC[C@H]2CN(C(=O)N2CCCC2)C3)n1", "INHIBITION": 15.8}
{"molecule": "O=c1cc(Cn2cncn2)nc2n1CCCN(CCN1CCCC1)C2", "INHIBITION": 16.6}
{"molecule": "Cn1c2ncccc2c(=O)n1CC(=O)Nc1ccc(F)c(F)c1", "INHIBITION": 41.8}
{"molecule": "O=C(NCc1cn2c(n1)CN(Cc1cccc(F)c1)CC2)C1CCC1", "INHIBITION": -14.4}
{"molecule": "Cc1ncoc1C(=O)N1CCOC(Cc2ccccc2)C1", "note": "(stereo not given)", "INHIBITION": 55}
{"molecule": "CCCNC(=O)c1ccc(S(=O)(=O)NCC2(COC)CCCC2)cc1", "INHIBITION": 89.7}
{"molecule": "COc1ccc(OC)c(CNCc2ccnc(N3CCOCC3)c2)c1", "INHIBITION": -2.53}
{"molecule": "Cc1ccc(CCNc2ncnc3sc4c(c23)CCNC4)o1", "INHIBITION": -158}
{"molecule": "O=C(O)Cn1ccc2c(Cl)cccc21", "INHIBITION": 19.3}
{"molecule": "COC(=O)c1ccc(C(=O)NCc2nn(C)c3c2COCC3)cc1", "INHIBITION": 6}
{"molecule": "CN(Cc1nc2ccsc2c(=O)[nH]1)CC1CCCCC1", "INHIBITION": -21.8}
{"molecule": "CN(C)Cc1cc(=O)n2c(n1)CN(S(=O)(=O)C1CC1)CCC2", "INHIBITION": 21.6}
{"molecule": "COc1ccccc1OC1CCN(C(=O)CCCN2CCOCC2)CC1", "INHIBITION": 23.8}
{"molecule": "CC1(c2ccc(Br)cc2)CC(=O)N(CC(N)=O)C1=O", "note": "(stereo not given)", "INHIBITION": 51.8}
{"molecule": "COCC(=O)N1CCC(c2cc(-c3ccc(N)nc3)cc(C)n2)CC1", "INHIBITION": 7.19}
{"molecule": "COc1ccc(-n2cccn2)cc1S(=O)(=O)N1C[C@H](C2CC2)[C@@H](N)C1", "INHIBITION": 12.8}
{"molecule": "COc1ccc(-c2cc(C3=NC(=CN4CCN(C)CC4)NO3)[nH]n2)cc1", "INHIBITION": 40.7}
{"molecule": "CC(=O)N1CCCC1C(=O)NCCOc1ccc(C(C)C)cc1", "note": "(stereo not given)", "INHIBITION": 29.4}
{"molecule": "OC1(CNc2ccc(Br)cn2)CCC1", "INHIBITION": -28.6}
{"molecule": "CC(C)N(Cc1ccc(C#N)cc1)C(=O)Nc1ccccn1", "INHIBITION": 54.3}
{"molecule": "CCC(C)(CC(=O)O)NC(=O)Cc1ccccc1Br", "note": "(stereo not given)", "INHIBITION": -49.7}
{"molecule": "Oc1nnc(-c2cccs2)c2sc(N3CCCC3)nc12", "INHIBITION": 47.7}
{"molecule": "CC(=O)N1CCOCC(Cc2ccc3c(ccn3C(C)=O)c2)C1", "note": "(stereo not given)", "INHIBITION": 12.59}
{"molecule": "COc1c(Br)c(C(=O)NC2CCCC2)nn1C", "INHIBITION": 71.4}
{"molecule": "COC(=O)C1CCN(C(=O)Cn2ccc(-c3ccc(F)cc3)n2)CC1", "INHIBITION": -36.4}
{"molecule": "CN(Cc1ccsc1)C(=O)Nc1ccc(=O)n(C)c1", "INHIBITION": 47.4}
{"molecule": "O=S(=O)(c1ccc(F)cc1)n1cc(Cl)cn1", "INHIBITION": 51}
{"molecule": "Cc1nc(CN2CCCN(C(=O)c3ccn(C)c(=O)c3)CC2)cs1", "INHIBITION": -12.2}
{"molecule": "CN(Cc1cc2n(n1)CCN(C(=O)c1cccnc1)C2)Cc1nccs1", "INHIBITION": -10.6}
{"molecule": "COc1cc(C(=O)Nc2nc(C)no2)ccc1OC(F)F", "INHIBITION": 81.1}
